# The full ranking holds about 9,900 sequences; the median of “r (bound/input frequency ratio)” is about 0.7, and the highest 2% start at about 6.5. Many of the other results were omitted from the sample, so the highest values are more common in it than they were.
# B1: ENSMUSG00000042529.435|Kcnj12|146:150 (ssRNA)
# RNA: GGGAGUUCUACAGUCCGACGAUCGCUUCGAUAUCCGCAUGCUAAGAGAGAGAGAGAGAGAGAGAGAGAGAGAGAGAGAGAGAGCUGCACAGGAUGAAGCAGCUGCCCUGAGCCCAUCUGGUGCUGUGCACCUGGUCCUUGUCCAGCCGAGGGCCUGGGGGCAGAAGAACACACCAUAGGGAGGCCCUUCAUACGGUGUCUGCCCUAUGUGAGGUCAUAGAAUGUUAAAUCUAUUUUAAACGGUGAAACUGGAGAAUUUUCAUGUUAUUUUCAAUAAUAGUGGUAUCUAAAGAUGUAGGCAACACUCUUGCGGUCGCACUAGUGUGGAAUUCUCGGGUGUCAAGG
# B2: ENSMUSG00000035202.98|Lars2 (ssRNA)
# RNA: GGGAGUUCUACAGUCCGACGAUCGCUUCGAUAUCCGCAUGCUAUCCUGCUCAGUACGAGAGGAACCGCAGCUAGCUUGUGUCUCCAGUGUCUUUUACCAUCACAGGCCCUGGCUCUGUGCUACCUCCCUAGAAUACCUGUGGUUCAUCACCUUCAGCUCACACUCCAUUCAGACAAUGCUCACUUAGGCCUACAAGCAAGGGAGAGGCUUAAGCACAAGGUCUUUAAGCUUGAUACUGUGCCUGGUCUCAAUGCCUAGAAAUUCCAACUUAACUGUCGCUAUCAUAAAGGAUUUUAAAUUUUUCUCUUGCGGUCGCACUAGUGUGGAAUUCUCGGGUGUCAAGG
# B3: ENSMUSG00000090935.628|Synj2bp (ssRNA)
# RNA: GGGAGUUCUACAGUCCGACGAUCGCUUCGAUAUCCGCAUGCUAGUCUUAAACUGAUUAGUAACACUAUGACUUACCCUGAGAUCUAAGUAUUGCUAUAAAGAGACUGAAGAGGAGAGAAUAAAGUAUUUUCCUAGGACUACAUAGUUGGUAAAAGAGAAUCAUGAUUUAAACUCUGGACUAUGGAUGGCAGUAUCAGUAAUAUUCCCUCAUAGCUAGCAGUCCUCAUGCAAGGUCUCUGAACAAAAGCAACGUAUCACCUGCAAAUGCUUGGGUUUCAUCCCAUUCUUAUGGAGUGAGAUGAGCUCUUGCGGUCGCACUAGUGUGGAAUUCUCGGGUGUCAAGG
# B4: ENSMUSG00000061578.1408|Ksr2|69:73 (ssRNA)
# RNA: GGGAGUUCUACAGUCCGACGAUCGCUUCGAUAUCCGCAUGCUACUCCACGGACCUCAGGCCCACUGUUUUCUCCAUGUCUGUCUGUACUGACUGUUGCAGAAUGAGCUGAUCAUACAUCUUGAUUCUCCAUUUUCCUUCUGGACCACAUGUCUCUUCCUUUUCCUUUUUAGAUCUGUCUUGCUCUCUGUCUCUCUCACUCAUUGCCAACAUGUUGCUGGGAAAGAAUAUUUGAUUUAGAUGCCAAUCAGGAAGGCAAGUAGGAUGGAUGGAUGAGUGAGUGGAUAGGUAGGUAUAUAAAUGGACUCUUGCGGUCGCACUAGUGUGGAAUUCUCGGGUGUCAAGG
# B5: ENSMUSG00000031028.69|Tub|109:121;139:143 (ssRNA)
# RNA: GGGAGUUCUACAGUCCGACGAUCGCUUCGAUAUCCGCAUGCUAUGGAGGUACAGAGGGAGAGGAAGCACAAGCCUGGCUGCUGUGGCUCAGCCAUCCACUCAGCCUACGAGUCAGAGACAGUGGGUGUCCCGGGAAGCAGGGGUACAGUGACACACACACAUACUACAGGGCACUCAAGCUCAUACUAGAAAAAGCUCUGGUGGUCAGCAGAAAGCACUCCCACUUCAAAAGGGCCCAUUAGGCCCAAAGGGGGUUAGGAGUGGUAGGGAUAGGUGCGUGGCAGGUCCCUGCUAGGAUUGCAGCUCUUGCGGUCGCACUAGUGUGGAAUUCUCGGGUGUCAAGG
# B6: ENSMUSG00000028439.266|Fam219a|244:248 (ssRNA)
# RNA: GGGAGUUCUACAGUCCGACGAUCGCUUCGAUAUCCGCAUGCUAUGCUGGUCUGGUCUGAGGGAGGAAAGCUGAGGCUGUAGCUCAGUGAGAUGGUGGCUCUCCCAUGGCUGAAGACAAGUGCAAGCAGAGAGAGCCUCAGGCUGCUGGGCCUCGGACCCACGAGCCUCCUCUCACUGAGCCAGUGCGGCCAGAGUGUCUCUCCUUCAGGCGCCCCACAUGCCAGCAUUUCCACCCUCUGGAUUCUCCUCACAUGUCACUCUCCAGGUGCCGGGGCCUAGAGUGGGCCACACAGAAGGAGGAGUCUCUUGCGGUCGCACUAGUGUGGAAUUCUCGGGUGUCAAGG
# B7: ENSMUSG00000042529.487|Kcnj12 (ssRNA)
# RNA: GGGAGUUCUACAGUCCGACGAUCGCUUCGAUAUCCGCAUGCUAGAUGUGCGUCUCACUGGCCUCUGCCUGCCUCUCCCGCCUGCGGAGCACUUACACUUCCUGGGGCCCCUGCAGCUGGACCAUGUACAGGGCUCCCUGGGGCUUGUCCUCAGGGGCAGAGAAGGACAUGGUGGCAGCAGCACUGAGAACAGGAGCAUGGCCUCUCUCAGACCCCAGGGCAGUCAUUCAGUCUUUUCCAUGGACACUCCCCACCGCUCCACAUACUGCCUCCGCCUCAUUCUUGGGCUCUUCCUGCCUUGCUGCUCUUGCGGUCGCACUAGUGUGGAAUUCUCGGGUGUCAAGG
# B8: ENSMUSG00000004113.203|Cacna1b (ssRNA)
# RNA: GGGAGUUCUACAGUCCGACGAUCGCUUCGAUAUCCGCAUGCUAGCAUCGUGGAUGAGGUACGGCCUCAGGAAGCAUCGGGUGGAUUGGGUGGGAGCUGCUCAGAGCAGCACGGGGGCUUGUGUCUUAGGGACAUUGACAGUGUCCAUCAGCAUGUCAGAGAAGCAGCUGUAGUGCCCGUGUUUCUCCCUGAGUCAUGGGUUCUGAAGAAGCCAGAGCGGCACAAUGCGUGCUUGCAUGAGGCACUUUCAGCCUUUUUAAAUCUGACUCUCAGGGAUGGGAUGCCUGCCAAGUAGGGUGUAAUCCUCUUGCGGUCGCACUAGUGUGGAAUUCUCGGGUGUCAAGG
# B9: ENSMUSG00000058297.41|Spock2 (ssRNA)
# RNA: GGGAGUUCUACAGUCCGACGAUCGCUUCGAUAUCCGCAUGCUAGGGAGUGUGGCUUGUGUGUAUGUGUGAUAUGAGAUGUGUGUGUAUGAUGUGAGAUGUGAGUGUGUGAUGUGAGAUGUGUGUAUGUGAGAUGUGUGUGUGUGUGUGUGUGUGUGUGAUGUGAGUCACCCAAAGGUCCCUAUGUUAUUGAUUUUCAAAUGCACACUUUCACACACAAGGAUACACUAACAGACCAAAAUCAAUGAGAUGUCCCUGAUCCUGCCCCUCAGCCCAACACCUGGAAUCCCUGCCCUGCCUAAUCACUCUUGCGGUCGCACUAGUGUGGAAUUCUCGGGUGUCAAGG
# B10: ENSMUSG00000058297.38|Spock2 (ssRNA)
# RNA: GGGAGUUCUACAGUCCGACGAUCGCUUCGAUAUCCGCAUGCUAUCCAGUGGGGGAGGACUGGGGAGUGUGGCUUGUGUGUAUGUGUGAUAUGAGAUGUGUGUGUAUGAUGUGAGAUGUGAGUGUGUGAUGUGAGAUGUGUGUAUGUGAGAUGUGUGUGUGUGUGUGUGUGUGUGUGAUGUGAGUCACCCAAAGGUCCCUAUGUUAUUGAUUUUCAAAUGCACACUUUCACACACAAGGAUACACUAACAGACCAAAAUCAAUGAGAUGUCCCUGAUCCUGCCCCUCAGCCCAACACCUGGAAUCUCUUGCGGUCGCACUAGUGUGGAAUUCUCGGGUGUCAAGG
# B11: ENSMUSG00000058297.37|Spock2 (ssRNA)
# RNA: GGGAGUUCUACAGUCCGACGAUCGCUUCGAUAUCCGCAUGCUACCUGGCUCCAGUGGGGGAGGACUGGGGAGUGUGGCUUGUGUGUAUGUGUGAUAUGAGAUGUGUGUGUAUGAUGUGAGAUGUGAGUGUGUGAUGUGAGAUGUGUGUAUGUGAGAUGUGUGUGUGUGUGUGUGUGUGUGUGAUGUGAGUCACCCAAAGGUCCCUAUGUUAUUGAUUUUCAAAUGCACACUUUCACACACAAGGAUACACUAACAGACCAAAAUCAAUGAGAUGUCCCUGAUCCUGCCCCUCAGCCCAACACCCUCUUGCGGUCGCACUAGUGUGGAAUUCUCGGGUGUCAAGG
# B12: ENSMUSG00000058297.38|Spock2|23:27;31:44;53:64;78:84;93:102;108:133 (ssRNA)
# RNA: GGGAGUUCUACAGUCCGACGAUCGCUUCGAUAUCCGCAUGCUAUCCAGUGGGGGAGGACUGGGGACACACGCUACACACAUACACACAUAUGAGAACACACACAUACAUGUGAGAUGUGACACACACAUGUGAGAACACACAUACUGAGAACACACACACACACACACACACACACAUGUGAGUCACCCAAAGGUCCCUAUGUUAUUGAUUUUCAAAUGCACACUUUCACACACAAGGAUACACUAACAGACCAAAAUCAAUGAGAUGUCCCUGAUCCUGCCCCUCAGCCCAACACCUGGAAUCUCUUGCGGUCGCACUAGUGUGGAAUUCUCGGGUGUCAAGG
# B13: ENSMUSG00000058297.40|Spock2 (ssRNA)
# RNA: GGGAGUUCUACAGUCCGACGAUCGCUUCGAUAUCCGCAUGCUAGGACUGGGGAGUGUGGCUUGUGUGUAUGUGUGAUAUGAGAUGUGUGUGUAUGAUGUGAGAUGUGAGUGUGUGAUGUGAGAUGUGUGUAUGUGAGAUGUGUGUGUGUGUGUGUGUGUGUGUGAUGUGAGUCACCCAAAGGUCCCUAUGUUAUUGAUUUUCAAAUGCACACUUUCACACACAAGGAUACACUAACAGACCAAAAUCAAUGAGAUGUCCCUGAUCCUGCCCCUCAGCCCAACACCUGGAAUCCCUGCCCUGCCCUCUUGCGGUCGCACUAGUGUGGAAUUCUCGGGUGUCAAGG
# B14: ENSMUSG00000058297.39|Spock2 (ssRNA)
# RNA: GGGAGUUCUACAGUCCGACGAUCGCUUCGAUAUCCGCAUGCUAGGGGGAGGACUGGGGAGUGUGGCUUGUGUGUAUGUGUGAUAUGAGAUGUGUGUGUAUGAUGUGAGAUGUGAGUGUGUGAUGUGAGAUGUGUGUAUGUGAGAUGUGUGUGUGUGUGUGUGUGUGUGUGAUGUGAGUCACCCAAAGGUCCCUAUGUUAUUGAUUUUCAAAUGCACACUUUCACACACAAGGAUACACUAACAGACCAAAAUCAAUGAGAUGUCCCUGAUCCUGCCCCUCAGCCCAACACCUGGAAUCCCUGCCUCUUGCGGUCGCACUAGUGUGGAAUUCUCGGGUGUCAAGG
# Target: TDP-43 (Homo sapiens, UniProt Q13148 1-414)
# Sequence (Q13148 whole entry): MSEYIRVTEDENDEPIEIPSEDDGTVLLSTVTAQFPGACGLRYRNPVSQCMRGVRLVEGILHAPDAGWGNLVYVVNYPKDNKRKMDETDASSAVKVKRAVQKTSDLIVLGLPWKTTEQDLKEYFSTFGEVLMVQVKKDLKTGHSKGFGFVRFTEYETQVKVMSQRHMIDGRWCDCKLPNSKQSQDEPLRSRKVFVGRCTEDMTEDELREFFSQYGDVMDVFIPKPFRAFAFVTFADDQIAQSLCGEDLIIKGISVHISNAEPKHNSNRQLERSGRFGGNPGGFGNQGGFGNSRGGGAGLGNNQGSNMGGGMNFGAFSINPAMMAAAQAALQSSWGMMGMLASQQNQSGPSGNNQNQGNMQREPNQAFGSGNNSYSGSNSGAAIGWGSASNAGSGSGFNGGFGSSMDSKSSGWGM
# Test: RNA Bind-n-Seq with designed 260-mer pool; 25 mM Tris-HCl, 150 mM KCl, 3 mM MgCl2, BSA (printed 500 mg/mL), 20 units/mL SUPERase IN; pH not stated; 500 nM RNA pool, 1 h, 4 C; TDP-43 5, 50, 500 nM; high values mean tight binding
# Conditions: protein: recombinant; tags: SBP (GST cleaved off with PreScission; pGEX-GST-SBP)
# Method in brief: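 In 25 mM Tris-HCl, 150 mM KCl, 3 mM MgCl2, BSA and SUPERase IN, 500 nM of an in vitro-transcribed 260-nt 3′ UTR oligo pool was incubated for 1 h at 4 °C with SBP-tagged TDP-43 (5, 50 or 500 nM) captured on streptavidin beads. RNA remaining after washes was biotin-eluted, reverse transcribed, PCR-amplified and sequenced. Binding, R, is the bound-sample abundance of each oligo, normalized to mapped reads, divided by its abundance in input. Each duplicate used a separate, independent protein batch.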
row,Binder,binding signal
1,B1,4.76 R (bound/input frequency ratio)
2,B2,0.339 R (bound/input frequency ratio)
3,B3,0.125 R (bound/input frequency ratio)
4,B4,0.845 R (bound/input frequency ratio)
5,B5,0.841 R (bound/input frequency ratio)
6,B6,0.614 R (bound/input frequency ratio)
7,B7,0.428 R (bound/input frequency ratio)
8,B8,1.21 R (bound/input frequency ratio)
9,B9,5.21 R (bound/input frequency ratio)
10,B10,6.55 R (bound/input frequency ratio)
11,B11,6.03 R (bound/input frequency ratio)
12,B12,2.11 R (bound/input frequency ratio)
13,B13,8.17 R (bound/input frequency ratio)
14,B14,5.98 R (bound/input frequency ratio)

# Source: publication PMC12864922, “TDP-43 directly inhibits mRNA accumulation in neurites through modulation of mRNA stability”
